{
  "source": "the supplement of paper PMC12636033",
  "note": "± gives the standard deviation of the averaged measurements. The full ranking holds about 33,000 sequences; the median of “E-score (rank enrichment, -0.5 to 0.5)” is about -0.0075, and the highest 2% start at about 0.23. What follows is part of a selection rich in the highest values, with near analogues and random picks from the rest.",
  "data": [
    {"tested_on": "WT Max(13-93) synthetic (M65Nle)", "assay": "PBM 8-mer E-score (E-score (rank enrichment, -0.5 to 0.5)); higher = stronger preferential binding", "experimental": "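Protein binding microarray (universal PBM chip covering all 10-mers in fixed probe flanks) with chemically synthesized human Max(13-93) bHLH-LZ analogs (not full-length Max) bearing noncanonical residues (hArg, Tha, Aib, Nle at 65) and aromatic Cys staples. Read-out per 8-mer (and its reverse complement): E-score (rank-based enrichment, -0.5 to 0.5) and Z-score of median probe intensity.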", "values": [
      {"sequence": "AATACCAG", "PBM 8-mer E-score": "-0.0097 ± 0.088"},
      {"sequence": "AACACGCC", "PBM 8-mer E-score": "0.0311 ± 0.14"},
      {"sequence": "ACAAAAAA", "PBM 8-mer E-score": "0.251 ± 0.016"},
      {"sequence": "ACACGTGG", "PBM 8-mer E-score": "0.4934 ± 0.00068"},
      {"sequence": "ACCCCGCC", "PBM 8-mer E-score": "0.279 ± 0.035"},
      {"sequence": "AACCACGT", "PBM 8-mer E-score": "0.392 ± 0.0086"},
      {"sequence": "CGATAACG", "PBM 8-mer E-score": "-0.0133 ± 0.18"},
      {"sequence": "ATTAGGCG", "PBM 8-mer E-score": "-0.0541 ± 0.021"},
      {"sequence": "CGAATCTA", "PBM 8-mer E-score": "-0.0418 ± 0.067"},
      {"sequence": "CATGTGAA", "PBM 8-mer E-score": "0.249 ± 0.059"},
      {"sequence": "CAAGAATA", "PBM 8-mer E-score": "0.13 ± 0.035"},
      {"sequence": "TTCATAAA", "PBM 8-mer E-score": "0.0506 ± 0.062"},
      {"sequence": "ATAACTAT", "PBM 8-mer E-score": "0.143 ± 0.042"},
      {"sequence": "AGCTAACT", "PBM 8-mer E-score": "-0.0391 ± 0.11"},
      {"sequence": "GATGTGCC", "PBM 8-mer E-score": "-0.0199 ± 0.084"},
      {"sequence": "ACCACATA", "PBM 8-mer E-score": "0.00899 ± 0.073"},
      {"sequence": "CGACCAGC", "PBM 8-mer E-score": "-0.0396 ± 0.11"},
      {"sequence": "CGACTAAA", "PBM 8-mer E-score": "-0.00903 ± 0.06"},
      {"sequence": "ATGACACC", "PBM 8-mer E-score": "0.159 ± 0.048"},
      {"sequence": "AAGATAAC", "PBM 8-mer E-score": "0.266 ± 0.045"},
      {"sequence": "ATAATATA", "PBM 8-mer E-score": "0.262 ± 0.069"},
      {"sequence": "AAGTCCGG", "PBM 8-mer E-score": "-0.0703 ± 0.083"},
      {"sequence": "ACTACACG", "PBM 8-mer E-score": "0.139 ± 0.041"},
      {"sequence": "GTATGTGA", "PBM 8-mer E-score": "-0.0439 ± 0.13"},
      {"sequence": "GAACCCCC", "PBM 8-mer E-score": "-0.387 ± 0.031"},
      {"sequence": "ACGTTATG", "PBM 8-mer E-score": "0.24 ± 0.0059"},
      {"sequence": "ACGTAAAA", "PBM 8-mer E-score": "0.0973 ± 0.0094"},
      {"sequence": "GACAACCC", "PBM 8-mer E-score": "0.0334 ± 0.15"},
      {"sequence": "AATAATAA", "PBM 8-mer E-score": "0.242 ± 0.013"},
      {"sequence": "AACGTGCG", "PBM 8-mer E-score": "0.188 ± 0.037"},
      {"sequence": "ACGCGTGG", "PBM 8-mer E-score": "0.212 ± 0.03"},
      {"sequence": "ATGTGTGG", "PBM 8-mer E-score": "0.148 ± 0.055"},
      {"sequence": "CCGCTTAG", "PBM 8-mer E-score": "-0.158 ± 0.088"},
      {"sequence": "AAAAGCAA", "PBM 8-mer E-score": "0.066 ± 0.13"},
      {"sequence": "AGTATTTA", "PBM 8-mer E-score": "0.186 ± 0.058"},
      {"sequence": "GGTTTCAA", "PBM 8-mer E-score": "0.077 ± 0.0057"},
      {"sequence": "GCATAACA", "PBM 8-mer E-score": "0.27 ± 0.04"},
      {"sequence": "CATACATA", "PBM 8-mer E-score": "0.17 ± 0.086"},
      {"sequence": "CTACGTGA", "PBM 8-mer E-score": "-0.0378 ± 0.094"},
      {"sequence": "AGTGCCCC", "PBM 8-mer E-score": "-0.0153 ± 0.009"},
      {"sequence": "CCCACGCG", "PBM 8-mer E-score": "0.31 ± 0.011"},
      {"sequence": "TAATATTA", "PBM 8-mer E-score": "0.37 ± 0.026"},
      {"sequence": "GCATATGA", "PBM 8-mer E-score": "0.138 ± 0.034"},
      {"sequence": "CGACACCG", "PBM 8-mer E-score": "-0.265 ± 0.12"},
      {"sequence": "ATTCGATA", "PBM 8-mer E-score": "0.0933 ± 0.11"},
      {"sequence": "AAACACGC", "PBM 8-mer E-score": "0.24 ± 0.054"},
      {"sequence": "ACTGCATA", "PBM 8-mer E-score": "0.0165 ± 0.043"},
      {"sequence": "ACCAATCG", "PBM 8-mer E-score": "0.0164 ± 0.0081"},
      {"sequence": "AAATGATA", "PBM 8-mer E-score": "0.197 ± 0.029"},
      {"sequence": "ACTATTAA", "PBM 8-mer E-score": "0.133 ± 0.0048"},
      {"sequence": "AGGGCTAT", "PBM 8-mer E-score": "-0.0385 ± 0.038"},
      {"sequence": "CCTAATTA", "PBM 8-mer E-score": "0.138 ± 0.094"},
      {"sequence": "CGCGTGTA", "PBM 8-mer E-score": "0.29 ± 0.052"},
      {"sequence": "CCGTGAGC", "PBM 8-mer E-score": "-0.142 ± 0.048"},
      {"sequence": "AGTAACAT", "PBM 8-mer E-score": "0.165 ± 0.019"},
      {"sequence": "ACCTCTAT", "PBM 8-mer E-score": "-0.0733 ± 0.13"},
      {"sequence": "GGACTGCC", "PBM 8-mer E-score": "-0.0905 ± 0.19"},
      {"sequence": "ATCCTTTC", "PBM 8-mer E-score": "0.0595 ± 0.17"},
      {"sequence": "AAATAACG", "PBM 8-mer E-score": "0.26 ± 0.0036"},
      {"sequence": "GGACATTA", "PBM 8-mer E-score": "0.0724 ± 0.14"},
      {"sequence": "ATGATGCC", "PBM 8-mer E-score": "-0.00394 ± 0.018"},
      {"sequence": "ATACAAAC", "PBM 8-mer E-score": "0.212 ± 0.016"},
      {"sequence": "CTAGTGGC", "PBM 8-mer E-score": "-0.019 ± 0.044"},
      {"sequence": "CCTATACG", "PBM 8-mer E-score": "0.0369 ± 0.014"},
      {"sequence": "AAACACGT", "PBM 8-mer E-score": "0.329 ± 0.093"},
      {"sequence": "AGGGAGCC", "PBM 8-mer E-score": "-0.227 ± 0.056"},
      {"sequence": "ACCGGAAA", "PBM 8-mer E-score": "-0.104 ± 0.11"},
      {"sequence": "GAATTATA", "PBM 8-mer E-score": "0.128 ± 0.074"},
      {"sequence": "AGATGGAC", "PBM 8-mer E-score": "-0.09113 ± 0.00061"},
      {"sequence": "AATTACAT", "PBM 8-mer E-score": "0.135 ± 0.0071"},
      {"sequence": "AGTCTGGC", "PBM 8-mer E-score": "-0.226 ± 0.12"},
      {"sequence": "CCGTGATC", "PBM 8-mer E-score": "-0.0695 ± 0.058"},
      {"sequence": "CATGTGGC", "PBM 8-mer E-score": "0.3003 ± 0.0019"},
      {"sequence": "ACAGGTTA", "PBM 8-mer E-score": "0.0367 ± 0.075"},
      {"sequence": "TGGAAAAA", "PBM 8-mer E-score": "0.0641 ± 0.057"},
      {"sequence": "GAGAGCTA", "PBM 8-mer E-score": "0.1 ± 0.073"},
      {"sequence": "ACATGTAC", "PBM 8-mer E-score": "0.29 ± 0.009"},
      {"sequence": "CAATGGTA", "PBM 8-mer E-score": "0.15 ± 0.041"},
      {"sequence": "ATATAACG", "PBM 8-mer E-score": "0.299 ± 0.0035"},
      {"sequence": "TAATATAA", "PBM 8-mer E-score": "0.183 ± 0.014"},
      {"sequence": "CGTGTGCA", "PBM 8-mer E-score": "0.3 ± 0.047"},
      {"sequence": "AATACAAA", "PBM 8-mer E-score": "0.288 ± 0.024"},
      {"sequence": "ACAATGAT", "PBM 8-mer E-score": "0.241 ± 0.024"},
      {"sequence": "AATTCCCC", "PBM 8-mer E-score": "0.0165 ± 0.05"},
      {"sequence": "GTGGCTCA", "PBM 8-mer E-score": "-0.0168 ± 0.037"},
      {"sequence": "GAACATAA", "PBM 8-mer E-score": "0.16 ± 0.059"},
      {"sequence": "CTTACCGC", "PBM 8-mer E-score": "-0.13 ± 0.11"},
      {"sequence": "GTTGATTA", "PBM 8-mer E-score": "0.2352 ± 0.0022"},
      {"sequence": "ATCACGCC", "PBM 8-mer E-score": "0.0823 ± 0.14"},
      {"sequence": "AGCAATGC", "PBM 8-mer E-score": "0.12 ± 0.09"},
      {"sequence": "CAGGGTAC", "PBM 8-mer E-score": "-0.008 ± 0.013"},
      {"sequence": "ATTATATG", "PBM 8-mer E-score": "0.176 ± 0.035"},
      {"sequence": "GCGTGTTA", "PBM 8-mer E-score": "0.242 ± 0.043"},
      {"sequence": "CGCGGCCA", "PBM 8-mer E-score": "-0.0571 ± 0.036"},
      {"sequence": "ATGTGTAA", "PBM 8-mer E-score": "0.236 ± 0.0034"},
      {"sequence": "ATGTTAAG", "PBM 8-mer E-score": "0.107 ± 0.028"},
      {"sequence": "ACGTTTTG", "PBM 8-mer E-score": "0.101 ± 0.09"},
      {"sequence": "CTGAGATA", "PBM 8-mer E-score": "-0.222 ± 0.091"},
      {"sequence": "GCATTACA", "PBM 8-mer E-score": "0.133 ± 0.049"},
      {"sequence": "AGTGGCAT", "PBM 8-mer E-score": "0.077 ± 0.041"},
      {"sequence": "TATATACA", "PBM 8-mer E-score": "0.0403 ± 0.021"},
      {"sequence": "CTATGTTA", "PBM 8-mer E-score": "0.16 ± 0.052"},
      {"sequence": "ATTGAAAC", "PBM 8-mer E-score": "0.117 ± 0.092"},
      {"sequence": "CGGAACAC", "PBM 8-mer E-score": "-0.0883 ± 0.0097"},
      {"sequence": "AACACGTA", "PBM 8-mer E-score": "0.189 ± 0.04"},
      {"sequence": "GTGTGATA", "PBM 8-mer E-score": "0.161 ± 0.094"},
      {"sequence": "AGCATGCG", "PBM 8-mer E-score": "0.326 ± 0.055"},
      {"sequence": "ACGTGCCG", "PBM 8-mer E-score": "0.206 ± 0.029"},
      {"sequence": "AAGTGTCG", "PBM 8-mer E-score": "0.0847 ± 0.052"},
      {"sequence": "GCGTTCGA", "PBM 8-mer E-score": "-0.0763 ± 0.0099"},
      {"sequence": "GATTAAGA", "PBM 8-mer E-score": "0.182 ± 0.054"},
      {"sequence": "ACCATATC", "PBM 8-mer E-score": "0.0455 ± 0.019"}
    ]}
  ]
}
